Experimental data from PubChem BioAssay.
Calls of active or inactive are those of the source.

Legend:
[1] = optical density shifts of acrAB sulA E. coli – strain DRC41, OD650, 48 h, E. coli filamentation inducer project, primary screen (AID 1152); conditions: higher = more signal, called active from +8 up or from −8 down;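 further: E. coli MC1000 strain DRC41 lacking acrAB efflux pump and sulA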
[2] = probe aLefty1 binding on compound microarray – biochemical, small-molecule microarray, 635/667 nm fluorescence, primary screen (AID 1153); conditions: higher = more signal;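 further: score merges spot fluorescence with signal-to-noise ratio from the scanned slide images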
[3] = plasmodial surface anion channel blockers, osmotic lysis – cell-based, P. falciparum Indochina, OD700, 1 h, primary screen (AID 1154); conditions: P. falciparum Indochina infected RBC osmotic lysis, higher = more signal, called active from +8 up or from −8 down
[4] = plasmodial surface anion channel blockers, osmotic lysis – cell-based, P. falciparum Indochina, OD700, 2 h, primary screen (AID 1155);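 further: lysis reports solute entry through the parasite surface anion channel PSAC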; conditions: P. falciparum Indochina infected erythrocytes, higher = more signal, called active from +8 up or from −8 down
[5] = changes in parasitized red cell lysis, either direction – P. falciparum Indochina, OD700, 3 h, PSAC antagonist project, primary screen (AID 1156); conditions: P. falciparum-infected erythrocytes, osmotic lysis, higher = more signal, called active from +8 up or from −8 down
[6] = plasmodial surface anion channel blockers, osmotic lysis – cell-based, P. falciparum Indochina, OD700, 18 h, primary screen (AID 1157); conditions: P. falciparum Indochina infected erythrocytes, osmotic lysis OD700, 18 h; higher = more signal, called active from +8 up or from −8 down
[7] = S6 kinase pathway phospho-S6 level changes – cell-based, A549, cytoblot, luminescence, serum-stimulated, primary screen (AID 1158); conditions: 5 h, higher = more signal;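 further: serum-stimulated A549 lung adenocarcinoma cells; signal is phosphorylated S6 detected by cytoblot immunostaining with HRP secondary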
[8] = target: NADPH oxidase 2 (Homo sapiens) (UniProt P04839); assay: compounds shifting NOX2 Amplex Red fluorescence – cell-based, HEK293-NOX2, PMA-stimulated, NOX inhibitor project, primary screen (AID 1159); conditions: 45 min, higher = more signal, called active from +8 up or from −8 down; further: test concentration not given here
Chain of NADPH oxidase 2 (Homo sapiens) (P04839 whole entry, looked up): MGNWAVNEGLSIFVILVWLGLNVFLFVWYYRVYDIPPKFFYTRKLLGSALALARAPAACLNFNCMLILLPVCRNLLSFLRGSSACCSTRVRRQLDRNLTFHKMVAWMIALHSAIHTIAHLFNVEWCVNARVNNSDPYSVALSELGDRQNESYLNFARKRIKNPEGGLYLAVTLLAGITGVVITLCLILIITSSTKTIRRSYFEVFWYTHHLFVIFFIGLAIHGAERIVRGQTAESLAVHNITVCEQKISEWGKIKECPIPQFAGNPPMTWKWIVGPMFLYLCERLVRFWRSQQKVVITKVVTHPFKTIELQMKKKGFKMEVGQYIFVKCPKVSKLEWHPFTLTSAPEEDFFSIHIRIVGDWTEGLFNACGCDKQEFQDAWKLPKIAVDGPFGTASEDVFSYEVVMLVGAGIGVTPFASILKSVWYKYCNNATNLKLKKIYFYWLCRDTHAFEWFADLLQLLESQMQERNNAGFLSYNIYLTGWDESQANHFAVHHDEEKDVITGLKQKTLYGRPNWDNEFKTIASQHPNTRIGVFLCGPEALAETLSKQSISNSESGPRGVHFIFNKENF

[9] = target: NADPH oxidase 4 (Homo sapiens) (UniProt Q9NPH5); assay: compounds shifting NOX4 Amplex Red fluorescence – cell-based, HEK293-NOX4, tetracycline-induced, NOX inhibitor project, primary screen (AID 1160); conditions: HEK293-NOX4, Amplex Red H2O2 fluorescence, 45 min; higher = more signal, called active from +8 up or from −8 down
Chain of NADPH oxidase 4 (Homo sapiens) (Q9NPH5 whole entry, looked up): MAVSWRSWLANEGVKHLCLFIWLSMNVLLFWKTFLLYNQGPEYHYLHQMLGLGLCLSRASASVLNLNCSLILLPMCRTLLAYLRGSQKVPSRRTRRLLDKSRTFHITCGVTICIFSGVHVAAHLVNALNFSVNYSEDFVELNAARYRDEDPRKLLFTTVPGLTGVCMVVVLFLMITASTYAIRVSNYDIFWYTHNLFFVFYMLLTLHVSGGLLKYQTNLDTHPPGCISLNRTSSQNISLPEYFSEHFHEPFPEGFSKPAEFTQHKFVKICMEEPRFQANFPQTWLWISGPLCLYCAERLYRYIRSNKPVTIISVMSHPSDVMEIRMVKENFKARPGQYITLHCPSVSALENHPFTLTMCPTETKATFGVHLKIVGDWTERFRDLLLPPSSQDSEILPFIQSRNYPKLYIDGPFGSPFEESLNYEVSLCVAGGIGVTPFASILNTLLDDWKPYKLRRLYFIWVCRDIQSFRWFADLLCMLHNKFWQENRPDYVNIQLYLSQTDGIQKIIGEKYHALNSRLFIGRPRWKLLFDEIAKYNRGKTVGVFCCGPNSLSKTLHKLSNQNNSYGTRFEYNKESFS

[10] = target: NADPH oxidase 5 (Homo sapiens) (UniProt Q96PH1); assay: compounds shifting NOX5 Amplex Red fluorescence – cell-based, HEK293-NOX5, NOX inhibitor project, primary screen (AID 1161); conditions: HEK293-NOX5, ionomycin, 45 min, higher = more signal
Chain of NADPH oxidase 5 (Homo sapiens) (Q96PH1 whole entry, looked up): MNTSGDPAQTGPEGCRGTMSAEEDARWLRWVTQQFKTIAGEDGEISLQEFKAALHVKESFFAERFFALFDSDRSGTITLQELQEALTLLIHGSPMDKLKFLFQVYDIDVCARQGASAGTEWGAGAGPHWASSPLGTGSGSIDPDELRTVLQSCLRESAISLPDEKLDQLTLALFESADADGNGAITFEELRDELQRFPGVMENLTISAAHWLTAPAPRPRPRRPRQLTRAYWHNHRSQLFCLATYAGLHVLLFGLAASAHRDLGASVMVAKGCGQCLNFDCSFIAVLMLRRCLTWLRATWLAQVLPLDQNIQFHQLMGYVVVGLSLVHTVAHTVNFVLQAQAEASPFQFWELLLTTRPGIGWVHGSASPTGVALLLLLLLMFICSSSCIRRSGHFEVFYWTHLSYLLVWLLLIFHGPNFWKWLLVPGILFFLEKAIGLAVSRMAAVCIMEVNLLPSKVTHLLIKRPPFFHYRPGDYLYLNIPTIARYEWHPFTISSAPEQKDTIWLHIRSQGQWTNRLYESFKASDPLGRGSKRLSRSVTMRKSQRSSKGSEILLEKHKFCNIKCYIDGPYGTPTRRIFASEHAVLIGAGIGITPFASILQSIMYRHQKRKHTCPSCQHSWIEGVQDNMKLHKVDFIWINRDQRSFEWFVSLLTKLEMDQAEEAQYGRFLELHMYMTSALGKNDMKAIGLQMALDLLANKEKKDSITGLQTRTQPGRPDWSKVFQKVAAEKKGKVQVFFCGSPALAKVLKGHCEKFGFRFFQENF

Row | SMILES | z-score [1] | composite z-score [2] | z-score [3] | z-score [4] | z-score [5] | z-score [6] | z-score [7] | z-score [8] | z-score [9] | z-score [10]
1 | CC(C)c1ccc(NN2C(C(O)c3ccccn3)C=CC3C(=O)N(c4ccccc4)C(=O)C32)cc1 (stereo not given) | -0.701 (inactive) | 0.595 | 7.66 (inactive) | 1.4 (inactive) | 2.42 (inactive) | 1.64 (inactive) | -0.336 | -1.2 (inactive) | -3.57 (inactive) | -3.05
2 | COCCOC(=O)N1C(=O)[C@@]2(c3cc(C#CC4(O)CCCCCC4)ccc31)[C@H](C(=O)NC[C@H](O)c1ccccc1)[C@H]1C(=O)O[C@H](c3ccccc3)[C@H](c3ccccc3)N1[C@@H]2c1ccc(OCCO)cc1 | 1.07 (inactive) | -0.007 | 3.85 (inactive) | 1.58 (inactive) | -1.29 (inactive) | 1.03 (inactive) | 0.0102 | 1.55 (inactive) | 1.01 (inactive) | 0.979
3 | CC(C)C[C@H]1NC(=O)[C@H](C)NC(=O)[C@@]23C(=O)N[C@@H](Cc4ccccc4)C2[C@H](C)[C@@]2(C)O[C@H]2C3/C=C/C/C=C\CNC1=O (stereo not given in full) | -1.07 (inactive) | -0.774 | 2.71 (inactive) | -0.169 (inactive) | 0.137 (inactive) | 0.11 (inactive) | 0.0246 | -0.232 (inactive) | 0.83 (inactive) | -0.234
4 | COCCOC(=O)N1C(=O)[C@@]2(c3cc(C#Cc4ccc(OC)cc4)ccc31)[C@H](C(=O)N1CCc3cc(OC)c(OC)cc3C1)[C@H]1C(=O)O[C@H](c3ccccc3)[C@H](c3ccccc3)N1[C@@H]2c1ccc(O)cc1 | 0.515 (inactive) | 1.05 | 1.74 (inactive) | 0.402 (inactive) | 0.295 (inactive) | 0.285 (inactive) | 0.269 | 0.987 (inactive) | -1.37 (inactive) | 0.321
5 | Cc1cc(C)c(C(O)C2C=CC3C(=O)N(c4ccccc4)C(=O)C3N2Nc2ccccc2)c(C)c1 (stereo not given) | -0.687 (inactive) | 0.157 | 1.72 (inactive) | 1.23 (inactive) | 0.244 (inactive) | 1.44 (inactive) | -0.824 | -1.56 (inactive) | -3.06 (inactive) | -3.17
6 | COc1ccc(C(=O)Nc2ccc3c(c2)[C@]2(O[C@@H](CCO)[C@H]([Si](C)(C)c4ccc(OC)cc4)[C@H]2C)C(=O)N3Cc2ccccc2)cc1 | 0.257 (inactive) | -0.147 | 4.99 (inactive) | 1.42 (inactive) | 2.07 (inactive) | -0.237 (inactive) | 0.776 | -5.81 (inactive) | -1.21 (inactive) | 0.304
7 | COCCOC(=O)N1C(=O)[C@@]2(c3cc(C#CCCO)ccc31)[C@H](C(=O)N1CCc3cc(OC)c(OC)cc3C1)[C@H]1C(=O)O[C@H](c3ccccc3)[C@H](c3ccccc3)N1[C@@H]2c1ccc(OCCO)cc1 | 1.42 (inactive) | 0.113 | 4.67 (inactive) | 1.02 (inactive) | 0.138 (inactive) | -0.0492 (inactive) | 1.26 | 1.35 (inactive) | 1.07 (inactive) | 1.44
8 | C/C=C/[C@@H](CCn1cc([C@H](O)c2ccccc2)nn1)[Si](C)(C)c1ccc(OC)cc1 | 0.703 (inactive) | 0.121 | 5.3 (inactive) | 1.06 (inactive) | 2.04 (inactive) | 0.473 (inactive) | 0.201 | 0.257 (inactive) | -0.182 (inactive) | -2.21
9 | COc1cc(NN2C(C(O)c3ccc(I)cc3)C=CC3C(=O)N(C)C(=O)C32)cc(OC)c1OC (stereo not given) | -0.0511 (inactive) | 0.125 | 0.318 (inactive) | 0.168 (inactive) | 1.59 (inactive) | -0.374 (inactive) | 1.28 | -2.45 (inactive) | -4.04 (inactive) | -2.92
10 | CC(C)(C)N1CC=CC23O[C@@H]4C=CCCOC(=O)C4[C@H]2C(=O)N(CCCO)[C@@H]3C1=O (stereo not given in full) | 0.471 (inactive) | -0.289 | 0.595 (inactive) | -1.01 (inactive) | 0.79 (inactive) | -1.49 (inactive) | 0.682 | -2.85 (inactive) | -2.02 (inactive) | -0.648
11 | O=C1O[C@@H](c2ccccc2)[C@@H](c2ccccc2)N2[C@@H](c3ccc(O)cc3)[C@]3(C(=O)Nc4ccc(C#CC5(O)CCCCCC5)cc43)[C@@H](C(=O)N3CCN(c4ncccn4)CC3)[C@H]12 | 1.36 (inactive) | 0.214 | 0.0075 (inactive) | -0.443 (inactive) | -5.11 (inactive) | -0.195 (inactive) | -0.181 | 1.07 (inactive) | 0.74 (inactive) | 0.443
12 | CN(C)CCCC[C@@H]1NC(=O)[C@H]2C[C@@H](C(=O)NCCCCCCNC(=O)CS)[C@@H](c3ccc(O)cc3)N2C1=O | 0.446 (inactive) | 0.0048 | 2.46 (inactive) | 0.374 (inactive) | 1.84 (inactive) | 0.178 (inactive) | 0.469 | 1.35 (inactive) | 1.78 (inactive) | 1.52
13 | CCOC(=O)C[C@H]1[C@H](OC(=O)c2cc3ccccc3oc2=O)[C@@H](NC(=O)c2ccc3ccccc3n2)c2cc(OCCCO)ccc2N1C(=O)c1ccc2ccccc2n1 | 1.03 (inactive) | 0.174 | 10.8 (active) | 1.56 (inactive) | 1.25 (inactive) | 0.647 (inactive) | -0.112 | 0.786 (inactive) | 0.715 (inactive) | 2.28
14 | COC(=O)C(CC#Cc1ccc2c(c1)[C@]1(C(=O)N2)[C@H](c2ccc(O)cc2)N2[C@H](c3ccccc3)[C@H](c3ccccc3)OC(=O)[C@H]2[C@@H]1C(=O)O)C(=O)OC | -1.42 (inactive) | 0.0315 | 0.489 (inactive) | -0.18 (inactive) | -0.258 (inactive) | -0.367 (inactive) | -0.351 | 1.42 (inactive) | 0.0467 (inactive) | 1.29
15 | COc1ccc([Si](C)(C)[C@@H]2[C@@H](CC(=O)N3Cc4ccccc4C[C@H]3CO)O[C@]3(C(=O)N(Cc4cccc(N5CCCCC5=O)c4)c4ccccc43)[C@H]2C)cc1 | -0.261 (inactive) | -0.147 | 4.07 (inactive) | 1.27 (inactive) | 1.64 (inactive) | 0.867 (inactive) | 0.297 | -1.63 (inactive) | 0.265 (inactive) | 0.805
16 | CN1C(=O)C2C=CC(C(O)COCc3ccccc3)N(Nc3ccccc3)C2C1=O (stereo not given) | -0.75 (inactive) | 0.167 | 0.625 (inactive) | 0.167 (inactive) | -0.225 (inactive) | 0.63 (inactive) | -1.01 | -2.32 (inactive) | -4.03 (inactive) | -2.63
17 | O=C1C[C@@](C(=O)NCc2ccccc2)(c2ccc([N+](=O)[O-])cc2)[C@@H](c2ccc(CO)cc2I)N1C1CCCCC1 | 0.936 (inactive) | 0.503 | 11.6 (active) | 1.94 (inactive) | 3.44 (inactive) | 1.09 (inactive) | -0.153 | 1.23 (inactive) | -1.03 (inactive) | 2.16
18 | Cc1ccc(S[C@]2(C(=O)NCCN3CCOCC3)CC(=O)N(C3Cc4ccccc4C3)[C@@H]2c2ccc(CO)cc2)cc1 | 0.293 (inactive) | 0.482 | 2.1 (inactive) | 0.0757 (inactive) | 0.62 (inactive) | 0.375 (inactive) | -0.348 | -0.66 (inactive) | -1.82 (inactive) | -1.58
19 | C=CCOC(=O)[C@@H]1[C@H]2C(=O)O[C@H](c3ccccc3)[C@H](c3ccccc3)N2[C@H](c2ccc(OCCOC(=O)[C@H]3C[C@H]4C(=O)N[C@@H](Cc5ccccc5)C(=O)N4[C@H]3c3cccc(OCCO)c3)cc2)[C@@]12C(=O)Nc1ccc(I)cc12 | -0.804 (inactive) | 0.403 | 1.94 (inactive) | 1.79 (inactive) | -1.66 (inactive) | 0.619 (inactive) | 0.652 | 2.21 (inactive) | 0.45 (inactive) | 1.98
20 | COCC(=C=CC[C@@H](O)c1ccccc1OCCO)C[C@@H](O)COCc1ccccc1 | 2.01 (inactive) | 0.455 | 6.15 (inactive) | -0.29 (inactive) | 0.66 (inactive) | -1.22 (inactive) | 0.719 | 0.547 (inactive) | 1.31 (inactive) | -1.66
21 | CC1(C)[C@@H]2CC(C(O)C3C=CC4C(=O)N(c5ccccc5)C(=O)C4N3Nc3ccccc3F)=C[C@@H]1C2 (stereo not given in full) | 0.446 (inactive) | 0.43 | 1.83 (inactive) | 0.194 (inactive) | -1.57 (inactive) | -0.786 (inactive) | 0.586 | 0.318 (inactive) | 0.0669 (inactive) | -0.156
22 | CCOC(=O)C[C@H]1[C@H](OC(=O)c2ccc(C(=O)c3ccccc3)cc2)[C@@H](NC(=O)C2CCCCC2)c2cc(OCCCO)ccc2N1C(=O)Cc1ccc(OC)cc1 | 0.522 (inactive) | 0.271 | 2.32 (inactive) | 0.744 (inactive) | 0.0357 (inactive) | -0.206 (inactive) | 0.0093 | -1.38 (inactive) | 0.626 (inactive) | 1.74
23 | C=CCN1C(=O)[C@@]2(O[C@@H](CCn3cc([C@H](O)c4ccccc4)nn3)[C@H]([Si](C)(C)c3ccc(OC)cc3)[C@H]2C)c2cc(NC(=O)c3ccc(OC)cc3)ccc21 | 0.55 (inactive) | -0.0016 | 6.81 (inactive) | 1.77 (inactive) | 1.39 (inactive) | 1.38 (inactive) | 0.689 | 0.106 (inactive) | 0.863 (inactive) | 0.583
24 | CN(C)CCCNC(=O)[C@@]1(Cc2ccccc2I)c2ccccc2C(=O)N(Cc2ccccc2Cl)[C@H]1c1ccc(CO)cc1 | -2.91 (inactive) | 0.208 | 10.7 (active) | 0.867 (inactive) | -0.613 (inactive) | 0.524 (inactive) | -1.27 | -10.2 (active) | -4.71 (inactive) | -5.47
25 | C=C(C)[C@@H]1CC=C(C(O)C2C=CC3C(=O)N(C4CCCCC4)C(=O)C3N2Nc2ccc(OC)cc2)CC1 (stereo not given in full) | -0.441 (inactive) | 0.203 | 1.75 (inactive) | 0.415 (inactive) | 0.604 (inactive) | 0.56 (inactive) | -0.14 | 0.191 (inactive) | -1.34 (inactive) | -2.14
